Results: the supplement of paper PMC8728848
Many of the other results were omitted from the sample, so the strongest signals are more common in it than they were.

Key:
Experiment in all cases: glycan array binding signal (z-score within array); higher = stronger binding
Settings in all cases: glycan notation: IUPAC condensed, linker removed; mutation: H59Q
[1] = biological target: Fuc(a1-2)Gal(b1-3)[Fuc(a1-4)]GlcNAc(b1-2)Man(a1-3)[Fuc(a1-2)Gal(b1-3)[Fuc(a1-4)]GlcNAc(b1-2)Man(a1-3)]Man(b1-4)GlcNAc(b1-4)GlcNAc
Summary of the method: (§1)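 From the Consortium for Functional Glycomics database, 3228 arrays were curated, keeping only those whose protein sequence was available. Binding is given as a within-array Z-score averaged across arrays sharing a protein sequence and across linkers. Negative Z-scores can be read as non-binding.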

[2] = biological target: Fuc(a1-2)Gal(b1-4)GlcNAc(b1-3)Gal(b1-4)GlcNAc(b1-3)Gal(b1-4)GlcNAc
Summary of the method: as §1

[3] = biological target: Fuc(a1-2)Gal(b1-4)GlcNAc6S
Summary of the method: as §1

[4] = biological target: Fuc(a1-2)Gal(b1-4)[Fuc(a1-3)]GlcNAc
Summary of the method: as §1

[5] = biological target: Fuc(a1-2)Gal(b1-4)[Fuc(a1-3)]GlcNAc(b1-2)Man(a1-3)[Fuc(a1-2)Gal(b1-4)[Fuc(a1-3)]GlcNAc(b1-2)Man(a1-6)]Man(b1-4)GlcNAc(b1-4)[Fuc(a1-6)]GlcNAc
Summary of the method: as §1

[6] = biological target: Fuc(a1-2)[Gal(a1-3)]Gal(b1-4)[Fuc(a1-3)]Glc
Summary of the method: as §1

[7] = biological target: Fuc(a1-2)[GalNAc(a1-3)]Gal(b1-3)GlcNAc(b1-2)Man(a1-3)[Fuc(a1-2)[GalNAc(a1-3)]Gal(b1-3)GlcNAc(b1-2)Man(a1-6)]Man(b1-4)GlcNAc(b1-4)[Fuc(a1-6)]GlcNAc
Summary of the method: as §1

[8] = biological target: Fuc(a1-2)[GalNAc(a1-3)]Gal(b1-3)GlcNAc(b1-3)GalNAc
Summary of the method: as §1

[9] = biological target: Fuc(a1-2)[GalNAc(a1-3)]Gal(b1-4)GlcNAc(b1-6)GalNAc
Summary of the method: as §1

[10] = biological target: Fuc(a1-3)[Gal(b1-4)]GlcNAc(b1-6)GalNAc
Summary of the method: as §1

[11] = biological target: Gal(a1-3)Gal(b1-4)Glc
Summary of the method: as §1

[12] = biological target: Gal(b1-3)GlcNAc(a1-3)Gal(b1-4)GlcNAc
Summary of the method: as §1

[13] = biological target: Gal(b1-3)GlcNAc(b1-3)Gal(b1-4)GlcNAc
Summary of the method: as §1

[14] = biological target: Gal(b1-3)GlcNAc(b1-3)Gal(b1-4)GlcNAc(b1-2)[Gal(b1-3)GlcNAc(b1-3)Gal(b1-4)GlcNAc(b1-6)]Man(a1-6)[Gal(b1-3)GlcNAc(b1-3)Gal(b1-4)GlcNAc(b1-2)Man(a1-3)]Man(b1-4)GlcNAc(b1-4)[Fuc(a1-6)]GlcNAc
Summary of the method: as §1

[15] = biological target: Gal(b1-3)[Fuc(a1-4)]GlcNAc
Summary of the method: as §1

[16] = biological target: Gal(b1-4)GlcNAc(b1-2)Man(a1-3)[GlcNAc(b1-4)][Gal(b1-4)GlcNAc(b1-2)Man(a1-6)]Man(b1-4)GlcNAc(b1-4)GlcNAc
Summary of the method: as §1

[17] = biological target: Gal(b1-4)GlcNAc(b1-2)Man(a1-3)[Man(a1-6)]Man(b1-4)GlcNAc(b1-4)GlcNAc
Summary of the method: as §1

[18] = biological target: Gal(b1-4)GlcNAc(b1-2)Man(a1-6)[Man(a1-3)]Man(b1-4)GlcNAc(b1-4)GlcNAc
Summary of the method: as §1

[19] = biological target: Gal(b1-4)GlcNAc(b1-3)Gal(b1-4)GlcNAc(b1-2)Man(a1-3)[Gal(b1-4)GlcNAc(b1-3)Gal(b1-4)GlcNAc(b1-2)Man(a1-6)]Man(b1-4)GlcNAc(b1-4)[Fuc(a1-6)]GlcNAc
Summary of the method: as §1

[20] = biological target: Gal(b1-4)GlcNAc(b1-3)[GlcNAc(b1-6)]Gal(b1-4)GlcNAc
Summary of the method: as §1

[21] = biological target: Gal3S(b1-3)GalNAc
Summary of the method: as §1

[22] = biological target: Gal3S(b1-3)GlcNAc
Summary of the method: as §1

[23] = biological target: Gal3S(b1-4)Glc
Summary of the method: as §1

[24] = biological target: Gal3S(b1-4)Glc6S
Summary of the method: as §1

[25] = biological target: Gal3S(b1-4)GlcNAc
Summary of the method: as §1

[26] = biological target: Gal3S(b1-4)[Fuc(a1-3)]GlcNAc6S
Summary of the method: as §1

[27] = biological target: Gal3S4S(b1-4)GlcNAc
Summary of the method: as §1

[28] = biological target: Gal3S6S(b1-4)GlcNAc6S
Summary of the method: as §1

[29] = biological target: Gal6S(b1-3)GlcNAc6S
Summary of the method: as §1

[30] = biological target: Gal6S(b1-4)GlcNAc
Summary of the method: as §1

[31] = biological target: Gal6S(b1-4)GlcNAc6S
Summary of the method: as §1

[32] = biological target: GalNAc(b1-4)GlcNAc6S
Summary of the method: as §1

[33] = biological target: GlcA(b1-6)Gal
Summary of the method: as §1

[34] = biological target: GlcA3S(b1-3)Gal(b1-4)GlcNAc(b1-2)Man
Summary of the method: as §1

[35] = biological target: GlcA3S(b1-3)Gal(b1-4)GlcNAc(b1-3)Gal(b1-4)Glc
Summary of the method: as §1

[36] = biological target: GlcNAc(a1-4)Gal(b1-4)GlcNAc(b1-3)Gal(b1-4)Glc
Summary of the method: as §1

[37] = biological target: GlcNAc(b1-2)Man(a1-3)[GlcNAc(b1-2)Man(a1-6)]Man(b1-4)GlcNAc(b1-4)[Fuc(a1-6)]GlcNAc
Summary of the method: as §1

[38] = biological target: GlcNAc(b1-2)[GlcNAc(b1-4)]Man(a1-3)[GlcNAc(b1-4)][GlcNAc(b1-2)Man(a1-6)]Man(b1-4)GlcNAc(b1-4)GlcNAc
Summary of the method: as §1

[39] = biological target: Man(a1-2)Man(a1-3)[Man(a1-6)]Man(a1-6)[Man(a1-2)Man(a1-3)]Man(b1-4)GlcNAc(b1-4)GlcNAc
Summary of the method: as §1

[40] = biological target: Man(a1-3)[Man(a1-6)]Man(b1-4)GlcNAc(b1-4)GlcNAc
Summary of the method: as §1

[41] = biological target: Neu5Ac(a2-3)Gal(b1-3)GalNAc6S
Summary of the method: as §1

[42] = biological target: Neu5Ac(a2-3)Gal(b1-3)GlcNAc(b1-2)Man(a1-3)[GlcNAc(b1-4)][Neu5Ac(a2-3)Gal(b1-3)GlcNAc(b1-2)Man(a1-6)]Man(b1-4)GlcNAc(b1-4)GlcNAc
Summary of the method: as §1

[43] = biological target: Neu5Ac(a2-3)Gal(b1-4)GlcNAc(b1-2)Man
Summary of the method: as §1

[44] = biological target: Neu5Ac(a2-3)Gal(b1-4)GlcNAc(b1-2)[Neu5Ac(a2-3)Gal(b1-4)GlcNAc(b1-4)]Man(a1-3)[GlcNAc(b1-4)][Neu5Ac(a2-3)Gal(b1-4)GlcNAc(b1-4)Man(a1-6)]Man(b1-4)GlcNAc(b1-4)GlcNAc
Summary of the method: as §1

[45] = biological target: Neu5Ac(a2-3)Gal(b1-4)GlcNAc(b1-3)GalNAc
Summary of the method: as §1

[46] = biological target: Neu5Ac(a2-3)Gal(b1-4)[Fuc(a1-3)]GlcNAc(b1-3)GalNAc
Summary of the method: as §1

[47] = biological target: Neu5Ac(a2-3)[GalNAc(b1-4)]Gal(b1-4)GlcNAc(b1-3)GalNAc
Summary of the method: as §1

[48] = biological target: Neu5Ac(a2-6)Gal(b1-4)GlcNAc(b1-2)Man(a1-3)[Man(a1-6)]Man(b1-4)GlcNAc(b1-4)GlcNAc
Summary of the method: as §1

[49] = biological target: Neu5Ac(a2-6)GalNAc(b1-4)GlcNAc
Summary of the method: as §1

[50] = biological target: Neu5Ac(a2-8)Neu5Ac(a2-3)Gal(b1-3)GalNAc(b1-4)[Neu5Ac(a2-8)Neu5Ac(a2-3)]Gal(b1-4)Glc
Summary of the method: as §1

[51] = biological target: Neu5Gc(a2-6)GalNAc
Summary of the method: as §1

[52] = biological target: Neu5Gc(a2-8)Neu5Gc(a2-6)Gal(b1-4)GlcNAc
Summary of the method: as §1

[53] = biological target: Neu5Gc(b2-6)Gal(b1-4)GlcNAc
Summary of the method: as §1

B1: rAAL-H59Q (Agrocybe aegerita), Q6WY08 (protein)
chain: MQGVNIYNISAGTSVDLAAPVTTGDIVTFFSSALNLNAGAGNPNNTTLNLFAENGAYLLQIAFRLQENVIIFNSRQPDGPWLVEQRVSDVANQFAGIDGKAMVTVFDHGDKYQVVINEKTVIQYTKQISGLTLSLSYNATEETSIFSTVVEAVTYTGLALEHHHHHH
glycan array binding signal (z-score) [1]: -0.014 | glycan array binding signal (z-score) [2]: -0.113 | glycan array binding signal (z-score) [3]: -0.085 | glycan array binding signal (z-score) [4]: -0.09 | glycan array binding signal (z-score) [5]: 0.171 | glycan array binding signal (z-score) [6]: -0.097 | glycan array binding signal (z-score) [7]: -0.106 | glycan array binding signal (z-score) [8]: -0.035 | glycan array binding signal (z-score) [9]: -0.124 | glycan array binding signal (z-score) [10]: -0.126 | glycan array binding signal (z-score) [11]: -0.07 | glycan array binding signal (z-score) [12]: -0.119 | glycan array binding signal (z-score) [13]: -0.093 | glycan array binding signal (z-score) [14]: 0.115 | glycan array binding signal (z-score) [15]: -0.116 | glycan array binding signal (z-score) [16]: -0.06 | glycan array binding signal (z-score) [17]: -0.059 | glycan array binding signal (z-score) [18]: 0.003 | glycan array binding signal (z-score) [19]: -0.015 | glycan array binding signal (z-score) [20]: -0.115 | glycan array binding signal (z-score) [21]: 7.76 | glycan array binding signal (z-score) [22]: 0.192 | glycan array binding signal (z-score) [23]: 0.7 | glycan array binding signal (z-score) [24]: 0.468 | glycan array binding signal (z-score) [25]: 0.615 | glycan array binding signal (z-score) [26]: 0.694 | glycan array binding signal (z-score) [27]: -0.119 | glycan array binding signal (z-score) [28]: 0.071 | glycan array binding signal (z-score) [29]: -0.113 | glycan array binding signal (z-score) [30]: -0.086 | glycan array binding signal (z-score) [31]: -0.14 | glycan array binding signal (z-score) [32]: -0.023 | glycan array binding signal (z-score) [33]: -0.064 | glycan array binding signal (z-score) [34]: 19.6 | glycan array binding signal (z-score) [35]: 12.1 | glycan array binding signal (z-score) [36]: -0.059 | glycan array binding signal (z-score) [37]: -0.07 | glycan array binding signal (z-score) [38]: -0.055 | glycan array binding signal (z-score) [39]: -0.093 | glycan array binding signal (z-score) [40]: -0.085 | glycan array binding signal (z-score) [41]: -0.117 | glycan array binding signal (z-score) [42]: -0.066 | glycan array binding signal (z-score) [43]: -0.03 | glycan array binding signal (z-score) [44]: -0.016 | glycan array binding signal (z-score) [45]: -0.092 | glycan array binding signal (z-score) [46]: 0.246 | glycan array binding signal (z-score) [47]: -0.084 | glycan array binding signal (z-score) [48]: 0.009 | glycan array binding signal (z-score) [49]: -0.112 | glycan array binding signal (z-score) [50]: -0.103 | glycan array binding signal (z-score) [51]: -0.145 | glycan array binding signal (z-score) [52]: -0.072 | glycan array binding signal (z-score) [53]: -0.027
